Structures are written as SMILES. “And” between values parts separate entries of the source, which are not always exact repeats. Equal entries are not always repeated. Values without a mark were called inactive. Inconclusive results are not listed. The source made the active and inactive calls. Unless noted, no rule for the calls is given here.

Test system in one assay: not listed separately
The assay is described as follows: qHTS assay for cell viability of HEK293 cells (AID 743288; active = well fitted cell-killing curve with a large enough effect; also: % is scaled to controls: 0 for no effect and ±100 for the full control effect; nearly all actives have a fitted effect of over 50% in size). The conditions noted are these: ATP luminescence (CellTiter-Glo), 18 h, stronger effect = lower value. The method in brief: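 After 18 h compound exposure at 37 C, parental HEK293 cells (2,000/well) are lysed with CellTiter-Glo and luminescence is read following 30 min at room temperature.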
In general terms: Quantitative high-throughput screening tests each substance at several concentrations.
Turning to `CC(C)CO`, the max response was 4.23%.
As for `Cc1ccc(Br)cc1`, the max response is -7.93%.
As for `C=CC(=O)OCCCC`, the max response is -0.0822%.
Still for that read-out and setting: in the case of `CCCCC=O` it was -6.95%; in that of `O=C(O)CNC(=O)c1ccc(CO)o1`, -5.2%.
Take `NC=O`: the max response was -0.0358%.
For the molecule `CC/C(C)=N/O`, the max response is 6.15%.
For `Cc1cccc2ccccc12`, the max response is 1.12%.
As to `CNc1ccccc1`, the max response is -6.52%.
Turning to `Nc1ccc(F)cc1F`, the max response was -2.02%.
As for `O=C1OC(=O)c2c(Br)c(Br)c(Br)c(Br)c21`, the max response is 2.2% and -6.24%.
Turning to `Nc1c(Cl)cc(Cl)cc1Cl`, the max response was -2.95%.
With `Nc1ccccc1S(=O)(=O)O`, the max response was -1.86%.
Consider `CCOCC(=O)O`, for which the max response is -0.256%.
Turning to `O=C(Cl)c1cccc([N+](=O)[O-])c1`, the max response is -15.1%.
Consider `NC(=O)c1ccccc1[N+](=O)[O-]`, for which the max response was 7.1%.
With `CCC(O)C(C)(C)C` (configuration not stated), the max response is -6.59%.
Still for that read-out and setting: next, `C=C(C)C(N)=O`: -1.33%; `CCc1ccccc1`: -3.72%.
`C/C=C1\CC2C=CC1C2` (configuration not stated): the max response is 9.62%.
`CC1(N)CCC(C(C)(C)N)CC1` (configuration not stated): the max response is 3.33%.
Turning to `CCCCC/C=C/C=C/C=O`, the max response is -1.02%.
As to `Cc1ccc(C)c(O)c1`, the max response was 5.19%.
`Clc1ccc(Cl)c(Cl)c1Cl`: the max response is 5.4% and -1.16%.
`Oc1cccc(Nc2ccccc2)c1`: the max response is 2.73%.
Still for that read-out and setting: next, `Nc1ccc([N+](=O)[O-])c(N)c1`: 8.4%.
As for `O=Cc1ccc(Cl)cc1`, the max response is -6.94%.
On the same count and under the same terms, next, `Cc1ccccc1Br`: -0.991%.
In the case of `ClCCl`, the max response was -3.33%.
Consider `NC(=O)NC(N)=O`, for which the max response is -4.97%.
For the molecule `Nc1cc([N+](=O)[O-])ccc1C(=O)O`, the max response was -6.72% and -9.32%.

The target in a further assay is Nuclear receptor subfamily 1 group I member 2 (Rattus norvegicus) (UniProt Q9R1A7). The assay is described as follows: qHTS assay for small molecule activators of the rat pregnane X receptor (rPXR) signaling pathway (AID 651751). Also: 0% is about no effect. The settings on record: rPXR reporter cells, luciferase (One-Glo), 24 h.
Sequence of Nuclear receptor subfamily 1 group I member 2 (Rattus norvegicus) (Q9R1A7 whole entry, looked up): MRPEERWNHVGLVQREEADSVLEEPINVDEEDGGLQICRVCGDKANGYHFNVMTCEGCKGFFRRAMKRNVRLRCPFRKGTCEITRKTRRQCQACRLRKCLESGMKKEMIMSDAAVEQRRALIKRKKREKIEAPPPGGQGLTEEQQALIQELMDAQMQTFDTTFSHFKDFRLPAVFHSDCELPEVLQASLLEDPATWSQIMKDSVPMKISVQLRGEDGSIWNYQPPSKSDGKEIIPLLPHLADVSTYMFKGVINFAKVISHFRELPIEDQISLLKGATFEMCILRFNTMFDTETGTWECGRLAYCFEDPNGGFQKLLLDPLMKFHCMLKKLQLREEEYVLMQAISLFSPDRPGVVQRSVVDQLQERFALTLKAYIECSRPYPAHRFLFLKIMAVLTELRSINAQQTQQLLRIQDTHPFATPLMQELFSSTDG
On to `CC(C)CO`, for which the max response was 1.55%.
Take `Cc1ccc(Br)cc1`: the max response was 10.2%.
As to `C=CC(=O)OCCCC`, the max response is 6.31%.
With `CCCCC=O`, the max response is -1.64%.
With `O=C(O)CNC(=O)c1ccc(CO)o1`, the max response was -7.08%.
In the case of `NC=O`, the max response was -1.14%.
Take `CC/C(C)=N/O`: the max response was 5.17%.
In the case of `Cc1cccc2ccccc12`, the max response is 3.98%.
Turning to `CNc1ccccc1`, the max response is 4.02%.
For the molecule `Nc1ccc(F)cc1F`, the max response is 3.66%.
For the molecule `C=C(C)OC(C)=O`, the max response was -1.49%.
With `c1ccc(Oc2ccccc2)cc1`, the max response was -0.536% and 5.2%.
`O=C1OC(=O)c2c(Br)c(Br)c(Br)c(Br)c21`: the max response was -2.83% and 0.309%.
`Nc1c(Cl)cc(Cl)cc1Cl`: the max response is -2.23%.
`Nc1ccccc1S(=O)(=O)O`: the max response was -0.431%.
For the molecule `CCOCC(=O)O`, the max response was 1.81%.
On to `O=C(Cl)c1cccc([N+](=O)[O-])c1`, for which the max response is -6.23%.
Same read-out and setting: in the case of `NC(=O)c1ccccc1[N+](=O)[O-]` it was -1.43%; in that of `CSc1ccc(C=O)cc1`, 9.01%; in that of `CCC(O)C(C)(C)C` (configuration not stated), 7.53%.
As to `Cc1ccc(C#N)cc1`, the max response is 3.52%.
In the case of `C=C(C)C(N)=O`, the max response is 2.1%.
With `CCc1ccccc1`, the max response was -0.471%.
Take `C/C=C1\CC2C=CC1C2` (configuration not stated): the max response is 0.0305%.
Still for that read-out and setting: next, `CC1(N)CCC(C(C)(C)N)CC1` (configuration not stated): 1.15%.
For `CCCCC/C=C/C=C/C=O`, the max response was 5.82% and -4.16%.
As to `CCCCCCC=O`, the max response is -7.57%.
Consider `CCNc1cc(O)ccc1C`, for which the max response was -2.12%.
In the case of `Cc1ccc(C)c(O)c1`, the max response was 4.49%.
`Clc1ccc(Cl)c(Cl)c1Cl`: the max response is -5.98% and -1.32%.
Turning to `Cc1ccc2c(c1[N+](=O)[O-])C(=O)c1ccccc1C2=O`, the max response is 5.79%.
On to `CC(C)=CCC/C(C)=C/C=O`, for which the max response was -5.36% and -0.0145%.
Same read-out and setting: in the case of `Oc1cccc(Nc2ccccc2)c1` it was 5.07%.
The same measure, in the same setting: in the case of `Nc1ccc([N+](=O)[O-])c(N)c1` it was 1.18%; in that of `O=Cc1ccc(Cl)cc1`, -2.77%.
Turning to `Cc1ccccc1Br`, the max response is -1.24%.
Same read-out and setting: next, `ClCCl`: 1.89%; `NC(=O)NC(N)=O`: -0.329%.
Take `Nc1cc([N+](=O)[O-])ccc1C(=O)O`: the max response was -5.92% and 1.25%.

Test system in another assay: not listed separately
Put plainly: qHTS assay for small molecule activators of the human pregnane X receptor (PXR) signaling pathway (AID 720659). Also: 0% is about no effect. The conditions noted are these: DPX-2 HepG2 CYP3A4-luciferase, 24 h; series mostly up to 92.3 µM; activation: at the top concentration.
Regarding `CC(C)CO`, the “activation” value was -1.24%.
As to `Cc1ccc(Br)cc1`, the “activation” value is -10.3%.
For `C=CC(=O)OCCCC`, the “activation” value was -11.4%.
With `CCCCC=O`, the “activation” value is -7.6%.
For the molecule `O=C(O)CNC(=O)c1ccc(CO)o1`, the “activation” value was -4.69%.
With `NC=O`, the “activation” value is -0.424%.
As to `CC/C(C)=N/O`, the “activation” value was -3.38%.
On to `Cc1cccc2ccccc12`, for which the “activation” value is -8.7%.
Consider `CNc1ccccc1`, for which the “activation” value is -3.99%.
As to `Nc1ccc(F)cc1F`, the “activation” value is -10.2%.
Regarding `C=C(C)OC(C)=O`, the “activation” value is -0.356%.
For the molecule `c1ccc(Oc2ccccc2)cc1`, the call was inactive.
For the molecule `O=C1OC(=O)c2c(Br)c(Br)c(Br)c(Br)c21`, the molecule was classed as inactive.
In the case of `Nc1c(Cl)cc(Cl)cc1Cl`, the “activation” value was -11.7%.
For `Nc1ccccc1S(=O)(=O)O`, the “activation” value was -5.49%.
As to `CCOCC(=O)O`, the “activation” value was -0.287%.
In the case of `O=C(Cl)c1cccc([N+](=O)[O-])c1`, the “activation” value is -4.65%.
`NC(=O)c1ccccc1[N+](=O)[O-]`: the “activation” value is -6.8%.
Take `CSc1ccc(C=O)cc1`: the “activation” value is -4.06%.
As to `CCC(O)C(C)(C)C` (configuration not stated), the “activation” value is -7.92%.
In the case of `Cc1ccc(C#N)cc1`, the “activation” value was -10.5%.
Regarding `C=C(C)C(N)=O`, the “activation” value was -16.5%.
In the case of `CCc1ccccc1`, the “activation” value is 0.257%.
Still for that read-out and setting: next, `C/C=C1\CC2C=CC1C2` (configuration not stated): -0.161%; `CC1(N)CCC(C(C)(C)N)CC1` (configuration not stated): -7.63%.
Turning to `CCCCC/C=C/C=C/C=O`, the result was inactive.
Regarding `CCCCCCC=O`, the “activation” value was -6.3%.
On the same count and under the same terms, in the case of `Cc1ccc(C)c(O)c1` it was -4.03%.
As for `Clc1ccc(Cl)c(Cl)c1Cl`, the call was inactive.
Take `CC(C)=CCC/C(C)=C/C=O`: the molecule was classed as inactive.
`Oc1cccc(Nc2ccccc2)c1`: the “activation” value is 10.7%.
For `Nc1ccc([N+](=O)[O-])c(N)c1`, the “activation” value is -10.2%.
As for `O=Cc1ccc(Cl)cc1`, the “activation” value is -2.04%.
On to `Cc1ccccc1Br`, for which the “activation” value is -9.56%.
With `ClCCl`, the “activation” value was -15.4%.
Same read-out and setting: next, `NC(=O)NC(N)=O`: -8.15%.
With `Nc1cc([N+](=O)[O-])ccc1C(=O)O`, the call was inactive.

Source of the values: PubChem BioAssay (NCATS).
